Bioassay records: PubChem, National Center for Advancing Translational Sciences (NCATS)
FMDV inh: antivirals against foot and mouth disease virus; FMDV antiviral cell-based qHTS; Potency, µM (titrated, usually from 57.9 µM), for the others: at the highest dose activity change, negative = inhibition, hits mostly inhibitors; actives 1.2% (n = 410,000); calls by dose curve; tested in HEK293T cells; further: read-out not given here; potency means the concentration at half of the fitted maximal effect; nearly all actives have a fitted effect of over 45% in size
AmpC inh detg: blocks E. coli AmpC beta-lactamase in detergent assay. actives 0.041% (n = 370,000). AmpC hydrolysis of nitrocefin, absorbance 480 nm, 0.01% Triton. P00811. Potency, µM (titrated, usually from 114 µM), for inactives: top-dose activity change, negative = inhibition, actives largely listed as inhibitors;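 further: potency means the concentration at half of the fitted maximal effect; 0% = no-compound wells and -100% = no-enzyme wells; nearly all actives have a fitted effect of over 25% in size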
Target sequence (P00811 whole entry, looked up): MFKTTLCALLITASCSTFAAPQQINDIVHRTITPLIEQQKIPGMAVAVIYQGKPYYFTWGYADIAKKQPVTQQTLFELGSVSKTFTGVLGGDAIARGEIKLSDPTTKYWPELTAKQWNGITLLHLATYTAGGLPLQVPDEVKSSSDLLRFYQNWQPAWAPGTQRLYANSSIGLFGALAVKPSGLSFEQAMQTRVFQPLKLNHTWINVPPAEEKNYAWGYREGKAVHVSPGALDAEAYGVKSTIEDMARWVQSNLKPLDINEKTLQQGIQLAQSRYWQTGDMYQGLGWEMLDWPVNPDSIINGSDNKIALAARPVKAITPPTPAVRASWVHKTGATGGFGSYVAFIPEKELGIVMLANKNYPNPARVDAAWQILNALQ
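AmpC (5.3 nM in the dispensed reagent) in 20 mM phosphate pH 7.0 with 0.01% (detergent screen) or 0.0001% Triton X-100 was preincubated with compounds for 15 min at room temperature. Nitrocefin was then added from an 800 uM solution, and hydrolysis was followed at 480 nm.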
HCMV inh: human cytomegalovirus inhibition; actives 4.5% (n = 410,000); activity change, negative = inhibition, % at 57.5 µM; HFF cells, HCMV-luciferase reporter, 72 h; hits give low values; in the data active means activity change below about -60%; inconclusive means no clear call, values can overlap the other calls; inactive means above about -39%
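Luciferase read-out from HCMV-luciferase-infected HFFs (MOI 1 PFU/cell) 72 h post infection at 37C; compounds added after 16 h cell attachment; activity normalized between buffer-only basal and Salinomycin (10uM) inhibitor controls.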
AmpC no deterg: blocks E. coli AmpC beta-lactamase in detergent-free assay; AmpC nitrocefin hydrolysis, absorbance 480 nm, 0.0001% Triton; Potency, µM (titrated, usually from 57.1 µM), for inactives: at the top dose activity change, negative = inhibition, most hits filed as inhibitors; actives 0.52% (n = 330,000);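 further: potency means the concentration at half of the fitted maximal effect; plate controls were no compound for no effect and no enzyme for full effect; nearly all actives have a fitted effect of over 20% in size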
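AmpC (5.3 nM in the dispensed reagent) in 20 mM phosphate pH 7.0 with 0.01% (detergent screen) or 0.0001% Triton X-100 was preincubated with compounds for 15 min at room temperature. Nitrocefin was then added from an 800 uM solution, and hydrolysis was followed at 480 nm.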
HCV inh: HCV inhibition; Potency, µM (highest dose often 41.8 µM), without a hit: at the top dose activity change, negative = inhibition, usual class: inhibitors; actives 3.4% (n = 340,000); Huh7.5.1 HCVcc-Cre infection, luciferase reporter, 44 h; further: potency means the concentration at half of the fitted maximal effect
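Reporter virus HCVcc-Cre (~0.5 moi) infects cells exposed to compound; seeding density 1,000 cells/well with 4 h settling beforehand. Luminescence, 15 sec read, taken 44 h post-infection following a 15 min RT substrate incubation.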
An asterisk follows results filed as active; ? = inconclusive; · = no result given; ! = not active in a repeat; [ ] = another dose, or the depositor's remark. A selection: hits, their analogues and other compounds. The true share with any hit is near 7.3%. Unless noted, the call rests on the fitted dose curve; in most records, active means well fitted curve in the direction sought with a large enough effect; inconclusive means small, poorly fitted or top-dose-only effect, or another doubt; inactive means no such curve, though single readings can be large; an effect the other way counts as inactive or inconclusive. Unless noted, on the % scale 0 is the no-effect control and ±100 the full control effect.

SMILES	FMDV inh	AmpC inh detg	HCMV inh	AmpC no deterg	HCV inh
c1ccc(-c2cn(-c3ccccc3)c3[n+]2CCCS3)cc1	?	2%	-33	-9%	-19%
Cc1cccc2cc(CN(CC3CCCO3)C(=O)c3ccccc3F)c(N(C)C)nc12 (stereo unspecified)	3%	·	·	·	·
COc1ccc(Br)cc1C(=O)CCC(=O)OCC(=O)Nc1cc(C(N)=O)cc(C(N)=O)c1	-16%	-16%	·	-19%	-12%
O=C(N/N=C/c1ccco1)C1CC1c1ccccc1 (stereo unspecified)	5%	-12%	-17	-29%	?
Cn1cccc1/C=C1\SC(=Nc2ccccc2)NC1=O	60%	-3%	2	-45%	7.9µM*
O=C(c1cccc(Cl)c1)N1CCN(c2ccccn2)CC1	4%	1%	-38	-7%	-1%
Cc1ccc(S(=O)(=O)N2CCCCC2)cc1NC(=O)CCCOc1ccccc1	-10%	2%	-6	-18%	10µM*
COc1cc(OC)cc(C(=O)NCC2Cc3cccc(-c4nc(C)cnc4C)c3O2)c1 (stereo unspecified)	-12%	·	·	·	·
Cc1cccc(NC(=O)CSc2nc3nc4c(cc3c(=O)n2-c2ccccc2)CCCC4)c1	-22%	?	-33	-45%	?
c1ccc(CN2CCCC3CC2c2ccccc23)cc1 (stereo unspecified)	·	·	28	·	·
O=C(CNC(=O)C12CC3CC(CC(C3)C1)C2)OCc1ccc(F)cc1Cl	3%	-13%	-5	-10%	-1%
Oc1c(CN2CCc3ccccc3C2)cc(Cl)c2cccnc12	?	?	·	-22%	?
COc1cccc(Cn2c3ccc(NC(=O)Cc4ccccc4C)cc3c(=O)n2C)c1	13%	·	4	·	·
N#Cc1ccc(C(=O)Nc2cc(S(=O)(=O)Nc3ccc(Cl)cc3)ccc2N2CCCCC2)cc1	50%	-11%	?	-55%	?
COC(=O)c1ccc(CSc2nnc3c(n2)[nH]c2ccccc23)cc1	-12%	7%	?	-13%	7%
COc1cc(C#Cc2c(-c3cncn3C)n(C)c3ccc(-c4ccc(CN5CCOCC5)cc4)cc23)cc(OC)c1	-25%	·	-10	63%	11µM*
Cc1ccc(CNc2nc(CN3CCNC(=O)C3)nc3ccccc23)o1	21%	·	·	·	·
COc1ccc(OC)c(NC(=O)c2nc(S(=O)(=O)Cc3ccc(F)cc3)ncc2Cl)c1	22µM*	1%	-97*	·	·
Cc1ccc(OCc2cc(C(=O)N(C)CCc3ccccn3)no2)cn1	-20%	-6%	-63*	-5%	-6%
CCOC(=O)c1sc(-c2ccccc2)cc1NC(=O)Nc1ccccc1	-29%	?	-36	-28%	10µM*
O=C(COc1ccc2c3c(c(=O)oc2c1)CCC3)N1CCN(c2ccc(F)cc2)CC1	?	-8%	57	31%	?
C[N+](C)(C)CC1CCCc2ccccc2C1=O (stereo unspecified)	?	·	?	·	11µM*
CCc1ccc(NC(=O)C2CCN(S(=O)(=O)c3ccc4c(c3)NC(=O)C(C)S4)CC2)cc1 (stereo unspecified)	-9%	-1%	-97*	-31%	8.9µM*
C[C@@H]1CN([C@@H](C)CO)C(=O)c2cc(NC(=O)Nc3ccccc3)ccc2O[C@@H](C)CCCCO[C@H]1CN(C)C(=O)Nc1ccc(C(F)(F)F)cc1	?	·	-4	·	·
c1ccc(N2CCN(c3nc(-c4ccccn4)nc4ccccc34)CC2)cc1	?	-3%	-99*	89%	3.2µM*
SMILES	FMDV inh	AmpC inh detg	HCMV inh	AmpC no deterg	HCV inh
COC(=O)c1ccccc1S(=O)(=O)N1CCCC(c2nc3c(nnn3Cc3ccc(C)cc3)c(=O)[nH]2)C1 (stereo unspecified)	-22%	2%	-78*	11%	17%
CC1(C)N=C(N)N=C(N)N1c1ccc(Oc2ccc(Cl)cc2)c(Cl)c1	-24%	1%	-100*	2%	?
Cc1ncc2c(c1CNC(=O)c1ccc3c(c1)OCO3)CCN(C(=O)c1cnsn1)C2	6%	·	·	·	·
COc1ccc(-c2cccc(NC(=O)c3ccco3)c2)nn1	-6%	5%	-34	?	-2%[8.37 µM]
COc1cccc(C(=O)NNC(=O)C(=O)Nc2ccc(OC)cc2OC)c1	18%	0%	-5	-17%	?
Cc1cc(NC(=O)CSc2cn(CCNC(=O)c3ccc(Cl)cc3)c3ccccc23)no1	?	3%	-2	10µM*	?
COc1ccc(-c2cc(-c3ccc(O)cc3)nc(N)c2C#N)cc1	-8%	?	0	-47%	-4%
Cc1cccc(NC(=S)NCCc2c[nH]c3ccccc23)c1	13%	-17%	-80*	-44%	-13%
COc1ccc2[nH]c(=O)cc(C(=O)O)c2c1	-1%	1%	21	-13%	-3%
CC(C)Oc1nc(-c2ccccc2O)nc2ccccc12	36%	-12%	-17	-11%	13µM*
CCOc1ccccc1NC(=O)c1ccccc1NC(=O)c1ccco1	-3%	-5%	24	-10%	-21%
Cc1ccc(CSc2ncn(-c3ccccc3)n2)cc1	44%	7%	20	-34%	12%
O=C(Nc1cc([N+](=O)[O-])ccc1F)c1cccs1	-8%	-8%	-23	-9%	-2%
CCSc1nc(-c2ccc(OC)cc2)ccc1C#N	-24%	0%	26	-14%	10µM*
Cc1ccc(CN2CCc3c(OCc4ccc(F)cc4)cccc3C2=O)cc1	?	-5%	-81*	-31%	?
CCN(CC(=O)Nc1ccccc1OC)C(=O)c1ccc2[nH]c3c(c2c1)CC(C)CC3 (stereo unspecified)	?	-11%	-6	-53%	10µM*
O=C1CS(=O)(=O)C2(C(=O)N(Cc3ccc(F)cc3)c3ccccc32)N1c1cccc(C(F)(F)F)c1 (stereo unspecified)	-1%	19%	-77*	·	·
Cc1cc(F)cc(C)c1Cn1cnc2c(cnn2C(C)(C)C)c1=O	-2%	·	-5	-14%	·
COC(=O)c1c(C)noc1-c1ccc(Cl)cc1	5%	2%	-64*	-18%	22%
CCOc1ccc(C(NC(=O)c2ccco2)c2ccc(OC)c(OC)c2)cc1 (stereo unspecified)	·	5%	56	60%	4%
CCN(CC)CCNC(=O)C1CCN(S(=O)(=O)c2c(C)noc2/C=C/c2ccccc2F)CC1	-2%	?	-78*!	94%	5.6µM*
O=C(Cc1cccs1)Nc1nc(-c2ccccc2)cs1	?	?	-37	-32%	?
CCCCCCC(C)n1[nH]c(=O)c2c(C)cc(=O)[nH]c21 (stereo unspecified)	?	-2%	-70*	-17%	-13%
